According to PubChem BioAssay (NCATS):
Activity calls are given as the source filed them. The call rests on the fitted dose curve; in most records, active means well fitted activation curve with a large enough effect; inconclusive means small, poorly fitted or top-dose-only effect; inactive means flat fitted curve, though single readings scatter.

Test: Confirmation and Secondary Assay for Modulators of Hemoglobin Beta Chain Splicing at IVS2 654 locus (AID 910);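 further: per-well total GFP intensity by laser scanning cytometry after 2-day treatment; % of control where 0% means no effect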
Conditions: HeLa EGFP-654 splicing reporter, GFP fluorescence, 48 h; series mostly up to 46.1 µM; activation (splicing correction): at the top concentration
How it was run: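 HeLa cells stably carrying EGFP interrupted by mutant beta-globin IVS2-654 intron (CMV-driven) were treated with compound for 2 days at 37C; corrected splicing was scored as total peak GFP intensity per well (488 nm excitation, 500-520 nm emission).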

Activation (splicing correction), inactive:
COC(=O)CC1C(C)(C)C(OC(C)=O)[C@@]2(O)C=C3C4CC(=O)OC(c5ccoc5)[C@]4(C)CCC3[C@@]1(C)C2=O (some centres undefined) -3.25%
CC(=O)OCC(=O)C1CCC2C3CCC4=CC(=O)CC[C@@]4(C)C3CC[C@]12C (some centres undefined) -2.83%
CCCCCC1C(=O)CCC1CC(=O)O (centres undefined) 0.385% [at 38.3 µM]
CCC(/C=C/C(C)C1CCC2C3CCC4=CC(=O)CC[C@@]4(C)C3CC[C@@]12C)C(C)C (some centres undefined) 0.814% [at 38.3 µM]
Cc1cn(C2CCC(CO)O2)c(=O)[nH]c1=O (centres undefined) 0.265% [at 38.3 µM]
COc1c(O)cc2c(c1O)C1OC(CO)C(O)[C@H](O)[C@H]1OC2=O (some centres undefined) 0.303% [at 38.3 µM]
C/C=C(\C)C(=O)OC1[C@@H]2C=C3C4CC(=O)OC(c5ccoc5)[C@]4(C)CCC3[C@@](C)(C2=O)C(C(O)C(=O)OC)C1(C)C (some centres undefined) -7.87%
COc1ccc(C2CC(=O)c3c(O)cc(O[C@H]4OC(COC5OC(C)C(O)C(O)[C@@H]5O)C(O)C(O)C4O)cc3O2)cc1O (some centres undefined) 1.66% [at 38.3 µM]
CNc1ccccc1C(=O)N1CCc2c([nH]c3ccccc23)C1=O 2.2% [at 38.3 µM]
CON 0.303% [at 38.3 µM]
CC(=O)OC1CC(OC(C)=O)[C@]2(C)C(CC(=O)[C@]3(C)C2CC[C@@]2(C)C(c4ccoc4)OC(=O)C4O[C@@]423)C1(C)C (some centres undefined) 5.3%
Cc1ccc2c(c1)CC[C@H]1CC(=O)CC[C@@]21C -2.71%
COc1ccc(-c2cc(=O)c3c(O)cc(O[C@@H]4OC(COC5OC(C)C(O)C(O)[C@@H]5O)C(O)C(O)C4O)cc3o2)cc1 (some centres undefined) -3.98%
CCN(CC)Cc1ccc(Nc2ccnc3cc(Cl)ccc23)cc1O 1.55%
CCN1CCN(C(=O)NC(C(=O)NC2C(=O)N3C2SC(C)(C)C3C(=O)O)c2ccccc2)C(=O)C1=O (centres undefined) 2.08%
COc1ccc2c(c1)[C@]1(C)CCC(=O)C[C@H]1CC2 2.4% [at 38.3 µM]
CCCCCC(=O)Cc1cc(O)cc(O)c1C(=O)Oc1cc(CC(=O)CCCCC)c(C(=O)O)c(OC)c1 0.276% [at 38.3 µM]
COc1c(OC)c2occc2c2oc(=O)ccc12 4.39%
CCCCC(=O)Oc1ccccc1C(=O)O 8.2%
CC1(O)CC2C(CC1O)C2(C)C (centres undefined) 1.81% [at 38.3 µM]
Nc1nc2c(nc(Sc3ccc(Cl)cc3)n2C2OC(CO)C(O)C2O)c(=O)[nH]1 (centres undefined) -0.873% [at 38.3 µM]
C=C(C)C1CC=C(CO)CC1 (centres undefined) 0.079%
O=C1CC(c2ccc(O)c(O)c2)Oc2cc(O)cc(O)c21 (centres undefined) 2.35%
COc1ccc(/C=C/C(=O)c2ccc(O)cc2O)cc1OC 12.2%
COC(=O)CC1C(C)(C)C(=O)C2CC3=C4CC(=O)OC(c5ccoc5)[C@]4(C)CCC3[C@@]1(C)C2=O (some centres undefined) 0.728%
C/C=C1\C2C=C(C)C[C@@]1(N)c1ccc(=O)[nH]c1C2 4.74%
CCOC(=O)CCC(=O)O[C@H]1C(O[C@@H]2C(C)[C@H](O[C@H]3C[C@@](C)(OC)C(O)C(C)O3)C(C)C(=O)OC(CC)[C@@](C)(O)C(O)[C@H](C)C(=O)C(C)C[C@]2(C)O)OC(C)CC1N(C)C (some centres undefined) 9.21%
C=C[C@](C)(O)CCC1C(=C)CCC2[C@@](C)(CO)CCC[C@@]12C (some centres undefined) -2.4% [at 38.3 µM]
COC1(C)CCC2OC2(C)CCC2C1CC2(C)C (centres undefined) 2.01% [at 38.3 µM]
CC(=O)OCCC(C)CCC=C(C)C (centres undefined) 2.32% [at 38.3 µM]
CC(CCC(=O)O)C1CCC2C3CC[C@@H]4CCCC[C@@]4(C)C3CC[C@@]12C (some centres undefined) -2.82% [at 38.3 µM]
CC1CC[C@@]23CCC4(C)[C@@]5(C)CCC6C(C)(C)C(O)CC[C@@]6(C)C5C=C[C@@]4(OC2=O)C3C1C (some centres undefined) -0.266% [at 38.3 µM]
C=C1C2CC[C@@]3(C)C(c4ccoc4)OC(=O)C[C@@]13OC1CC(=O)C(C)(C)C(C(O)C(=O)OC)[C@]12C (some centres undefined) -1.27%
CC(=O)OC1CC2C(C)(C)C(O)CC(O)[C@@]2(C)C2CC[C@@]3(C)C(=CC(=O)OC3c3ccoc3)[C@]12C (some centres undefined) -5.83%
